Inconclusive results are not listed. Activity calls are given as the source filed them. Unless noted, calls follow the shape of the dose curve; as a rule, active = well fitted curve in the direction sought with a large enough effect in the repeat runs; inconclusive = weak or mixed curves; inactive = no such curve, though single readings can be large; an effect the other way counts as inactive or inconclusive.
Legend:
[1] = qHTS assay to identify small molecule antagonists of the estrogen related receptor (ERR) signaling pathway - cell viability counter screen (AID 1224818); also: potency is read from the fitted curve at half-maximal effect;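 also: viability measured after 17.5 h of compound exposure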
Method in brief: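 Quantitative high-throughput viability counter screen in ERR cells. Compounds (DMSO) incubated 17.5 h at 37 C; read-out was CellTiter-Fluor fluorescence.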

[2] = qHTS assay to identify small molecule antagonists of the estrogen related receptor signaling pathway with the pleiotropic PPARgamma coactivator (PGC) cell viability counter screen (AID 1224822; also: potency is read from the fitted curve at half-maximal effect)
Method in brief: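 Cytotoxicity in the PGC/ERR cell line is assessed with CellTiter-Fluor, read as fluorescence intensity 30 min after reagent addition, following 17.5 h compound treatment at 37 C.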

[3] = qHTS assay to identify small molecule antagonists of the estrogen related receptor (ERR) signaling pathway (AID 1224819; also: nearly all actives have a fitted effect of over 50% in size; also: potency is read from the fitted curve at half-maximal effect)
Method in brief: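 ERR reporter cell line (NTP) plated at 2,000 cells/well, settled 6 h at 37C/5% CO2, then exposed to LOPAC compounds for 18 h at 37C. One-Glo luciferase luminescence read after 30 min at room temperature.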

[4] = qHTS assay to identify small molecule agonists of the estrogen related receptor (ERR) signaling pathway (AID 1224820)
Method in brief: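 Luminescence readout (One-Glo, 30 min RT) from NTP-supplied ERR cell line exposed to compounds for 18 h at 37 C. Cells seeded 2,000 per well and pre-incubated 6 h before pin-tool compound transfer.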

[5] = qHTS assay to identify small molecule agonists of the estrogen related receptor signaling pathway with the pleiotropic PPARgamma coactivator (PGC) (AID 1224823)
Method in brief: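 Luminescence readout (One-Glo, 30 min RT) from PGC/ERR cell line treated 18 h at 37 C with pin-tool-delivered DMSO compound solutions; cells plated 6 h before dosing. Quantitative HTS format.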

[6] = qHTS assay for small molecule agonists of the p53 signaling pathway (AID 651631; calls by dose curve; also: nearly all actives have a fitted effect of over 15% in size)
Method in brief: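 Read-out is beta-lactamase FRET fluorescence measured 2 h after substrate addition at room temperature, in HCT-116 cells with a p53 response element-driven reporter exposed to compounds for 16 h at 37 °C.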

[7] = qHTS assay for small molecules that induce genotoxicity in human embryonic kidney cells expressing luciferase-tagged ATAD5 (AID 651632); also: nearly all actives have a fitted effect of over 15% in size
Method in brief: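 Quantitative HTS in HEK293T expressing luciferase-tagged ATAD5, whose levels rise upon DNA damage. Exposure ran 16 hr at 37C and 5% CO2, with luminescence read 30 min after Amplite addition at room temperature.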

[8] = qHTS assay for small molecule agonists of the p53 signaling pathway - cell viability (AID 651633; calls by dose curve;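 also: p53RE-bla HCT reporter cells with a stable beta-lactamase p53 reporter; series mostly up to about 83 µM; nearly all actives have a fitted effect of over 30% in size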)
Method in brief: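 p53RE-bla cells were treated with compound for 16 hours at 37 C. Cytotoxicity was then measured as CellTiter-Glo luminescence after 30 min at room temperature.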

[9] = qHTS assay for small molecules that induce genotoxicity in human embryonic kidney cells expressing luciferase-tagged ATAD5 - cell viability (AID 651634; calls by dose curve; also: nearly all actives have a fitted effect of over 25% in size)
Method in brief: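 After 15.5 hr incubation with compound at 37C, 5% CO2, HEK293T ATAD5-luciferase cells received CellTiter-Fluor reagent; fluorescence intensity was quantified following 30 min at 37C.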

[10] = qHTS assay for small molecule disruptors of the mitochondrial membrane potential (AID 720635)
Method in brief: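 HepG2 cells exposed to compound 1 hr at 37C, then Mito-MPS dye 30 min. Ratio read of aggregate (540/590 nm) versus monomer (490/535 nm) fluorescence.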

[11] = qHTS assay to test for compound auto fluorescence at 535 nm (green) in HepG2 cells (AID 720675)
[12] = qHTS assay to test for compound auto fluorescence at 460 nm (blue) in HEK293 cells (AID 720678)
Method in brief: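 Cells were seeded and left to adhere for 4-5 hr at 37C. Compounds were then pin-transferred. After an overnight incubation at 37C under 5% CO2, intrinsic fluorescence at 405/460 nm was measured and referenced to triamterene.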

[13] = qHTS assay to test for compound auto fluorescence at 590 nm (red) in HEK293 cells (AID 720679)
Method in brief: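 Each well held 2,000 HEK293 cells in medium containing 10% dialyzed FBS. Following 4-5 hr attachment at 37C, 23 nL test compound or DMSO was added; plates sat overnight, and red fluorescence (540/590nm) was recorded.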

[14] = qHTS assay to test for compound auto fluorescence at 535 nm (green) in HEK293 cells (AID 720680)
[15] = qHTS assay to test for compound auto fluorescence at 460 nm (blue) in HEK293 cell free culture (AID 720681)
Method in brief: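 Compounds were added to cell-free DMEM with 10% FBS and fluorescence read directly. The blue channel used 405 nm excitation and 460 nm emission, with triamterene as the reference fluorophore.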

[16] = qHTS assay to test for compound auto fluorescence at 535 nm (green) in HEK293 cell free culture (AID 720682)
Method in brief: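 Fluorescein serves as the green reference fluorophore; each compound's intrinsic emission at 535 nm (excitation 485 nm) is reported as an equivalent amount of that dye, measured in serum-containing DMEM without cells.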

[17] = qHTS assay to test for compound auto fluorescence at 590 nm (red) in HEK293 cell free culture (AID 720683)
Method in brief: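 Cell-free wells of DMEM with 10% FBS received compound, and intrinsic fluorescence was read at excitation/emission 540/590 nm. Values expressed as equivalence to Rose Bengal sodium.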

[18] = qHTS assay to test for compound auto fluorescence at 590 nm (red) in HepG2 cell free culture (AID 720684)
Method in brief: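 Rose Bengal sodium served as the reference for red signal. Test compounds were dispensed into serum-containing MEM (10% FBS) without cells, and plates were read at 540/590 nm.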

[19] = qHTS assay to test for compound auto fluorescence at 460 nm (blue) in HepG2 cell free culture (AID 720685)
Method in brief: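 Cell-free plates of MEM plus 10% FBS received 23 nL compound or DMSO vehicle; blue-channel (405/460 nm) intensity scored against triamterene as reference fluorophore.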

[20] = qHTS assay to test for compound auto fluorescence at 535 nm (green) in HepG2 cell free culture (AID 720686)
[21] = qHTS assay to test for compound auto fluorescence at 460 nm (blue) in HepG2 cells (AID 720687)
Method in brief: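 HepG2 cells in MEM with 10% FBS, attached overnight at 37 C, were exposed to compound or DMSO for 1 hr at 37 C, 5% CO2. Blue fluorescence was read at 405/460 nm, with triamterene as reference fluorophore.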

[22] = molecular target: Glucocorticoid receptor (Homo sapiens) (UniProt P04150); assay: qHTS assay to identify small molecule agonists of the glucocorticoid receptor (GR) signaling pathway (AID 720691; active = well fitted activation curve with a large enough effect in the signal ratio in the repeat runs, not every such curve was filed as active; the % refers to the signal ratio)
Glucocorticoid receptor (Homo sapiens), sequence (P04150 whole entry, looked up): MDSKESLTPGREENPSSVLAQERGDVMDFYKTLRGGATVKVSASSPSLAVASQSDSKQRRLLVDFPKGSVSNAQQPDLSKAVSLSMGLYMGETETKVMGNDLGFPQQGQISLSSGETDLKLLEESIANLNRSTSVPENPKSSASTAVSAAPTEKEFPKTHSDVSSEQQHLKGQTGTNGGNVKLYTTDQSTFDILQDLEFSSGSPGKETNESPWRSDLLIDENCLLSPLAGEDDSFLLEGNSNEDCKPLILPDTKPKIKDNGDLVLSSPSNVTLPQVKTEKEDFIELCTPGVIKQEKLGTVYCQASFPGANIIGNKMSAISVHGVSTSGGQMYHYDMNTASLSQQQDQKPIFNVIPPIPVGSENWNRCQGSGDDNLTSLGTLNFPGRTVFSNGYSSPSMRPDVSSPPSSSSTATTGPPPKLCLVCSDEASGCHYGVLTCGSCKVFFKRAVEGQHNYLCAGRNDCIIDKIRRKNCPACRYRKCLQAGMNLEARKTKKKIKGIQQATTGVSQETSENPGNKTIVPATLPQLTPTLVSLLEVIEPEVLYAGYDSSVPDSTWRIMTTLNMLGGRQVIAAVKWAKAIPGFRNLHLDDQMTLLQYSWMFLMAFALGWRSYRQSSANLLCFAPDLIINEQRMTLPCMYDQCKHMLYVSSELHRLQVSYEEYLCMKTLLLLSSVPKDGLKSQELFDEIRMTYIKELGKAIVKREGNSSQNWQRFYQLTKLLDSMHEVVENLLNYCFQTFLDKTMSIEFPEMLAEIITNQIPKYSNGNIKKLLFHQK
Method in brief: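 Cells: GR-bla HeLa, endogenous GR with stably integrated GRE-beta-lactamase reporter. Treatment 18 h, 37 C, compounds delivered in DMSO. Detection via LiveBLAzer B/G FRET substrate, 2 h RT, fluorescence intensity.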

[23] = molecular target: Glucocorticoid receptor (Homo sapiens) (UniProt P04150); assay: qHTS assay to identify small molecule antagonists of the glucocorticoid receptor (GR) signaling pathway (AID 720692; active = well fitted inhibition curve with a large enough effect in the signal ratio in the repeat runs, not every such curve was filed as active; the % refers to the signal ratio)
Method in brief: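 Quantitative HTS in antagonist format: HeLa cells expressing endogenous GR and a stably integrated GRE-bla reporter, stimulated with 5 nM dexamethasone (final) alongside test compounds for 18 h.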

[24] = qHTS assay to identify small molecule antagonists of the glucocorticoid receptor (GR) signaling pathway - cell viability counter screen (AID 720693); also: nearly all actives have a fitted effect of over 55% in size
[25] = qHTS assay for identifying genotoxic compounds that show differential cytotoxicity against isogenic chicken DT40 cell lines with known DNA damage response pathways - Rad54/Ku70 mutant cell line (AID 743015); also: nearly all actives have a fitted effect of over 60% in size
[26] = qHTS assay to identify small molecule antagonists of the androgen receptor (AR) signaling pathway - cell viability counter screen (AID 743033; also: nearly all actives have a fitted effect of over 45% in size)
[27] = qHTS assay to identify small molecule antagonists of the androgen receptor (AR) signaling pathway using the MDA cell line - cell viability counter screen (AID 743041; also: nearly all actives have a fitted effect of over 45% in size)
Method in brief: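 Cytotoxicity counter screen: MDA-kb2 AR-luc cells, compound + R1881, 16 h, 37C, 0% CO2; CellTiter-Fluor added at 15.5 h, fluorescence read after 30 min.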

[28] = qHTS assay to identify small molecule antagonists of the thyroid receptor (TR) signaling pathway - cell viability counter screen (AID 743064); also: nearly all actives have a fitted effect of over 50% in size
Method in brief: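 Fluorescence from CellTiter-Fluor, added after 23.5 h exposure at 37 °C, reported viability of GH3.TRE-Luc cells co-treated with compound and 1 nM T3. Measured in the same wells as the luciferase TR readout.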

[29] = qHTS assay to identify small molecule antagonists of the thyroid receptor (TR) signaling pathway (AID 743065); also: series mostly up to about 70 µM; nearly all actives have a fitted effect of over 55% in size
Method in brief: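 GH3.TRE-Luc rat pituitary cells (two TREs driving luciferase) were dosed with compound, then stimulated with 1 nM T3 (final) for 23.5 h at 37 C. ONE-Glo luminescence was the read-out, with CellTiter-Fluor fluorescence as the cytotoxicity counter-screen.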

[30] = tested on: thyroid hormone receptor (rat, GH3 cells); assay: qHTS assay to identify small molecule agonists of the thyroid receptor (TR) signaling pathway (AID 743066; calls by dose curve)
[31] = molecular target: Estrogen receptor (Homo sapiens) (UniProt P03372); assay: qHTS assay to identify small molecule antagonists of the estrogen receptor alpha (ER-alpha) signaling pathway (AID 743069; active = well fitted curve in the direction sought with a large enough effect in the signal ratio in the repeat runs, not every such curve was filed as active; the % refers to the signal ratio)
Estrogen receptor (Homo sapiens), sequence (P03372 whole entry, looked up): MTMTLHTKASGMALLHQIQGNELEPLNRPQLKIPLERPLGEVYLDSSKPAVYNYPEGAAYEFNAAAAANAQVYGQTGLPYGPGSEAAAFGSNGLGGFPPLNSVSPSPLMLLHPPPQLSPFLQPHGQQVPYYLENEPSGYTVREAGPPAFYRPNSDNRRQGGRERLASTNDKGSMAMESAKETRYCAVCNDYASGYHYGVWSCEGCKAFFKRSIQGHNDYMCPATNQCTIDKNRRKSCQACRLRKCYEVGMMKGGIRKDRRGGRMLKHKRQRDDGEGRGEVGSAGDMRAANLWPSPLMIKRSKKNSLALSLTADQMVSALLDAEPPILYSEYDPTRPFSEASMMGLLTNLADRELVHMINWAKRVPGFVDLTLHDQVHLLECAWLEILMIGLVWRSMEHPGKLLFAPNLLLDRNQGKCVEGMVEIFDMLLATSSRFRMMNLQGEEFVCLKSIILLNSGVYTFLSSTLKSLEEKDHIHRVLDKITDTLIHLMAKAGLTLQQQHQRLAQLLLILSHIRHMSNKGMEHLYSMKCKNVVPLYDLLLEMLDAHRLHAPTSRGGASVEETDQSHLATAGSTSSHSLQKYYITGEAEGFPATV
Method in brief: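 Beta-lactamase FRET fluorescence is read after 2 hr at room temperature with LiveBLAzer B/G substrate. Before that, ER-alpha-bla HEK293 cells sit 4 hr after plating, then receive compound plus 17beta-estradiol and incubate 18 hr at 37C.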

[32] = molecular target: Estrogen receptor (Homo sapiens) (UniProt P03372); assay: qHTS assay to identify small molecule agonists of the estrogen receptor alpha (ER-alpha) signaling pathway (AID 743075; calls by dose curve;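 also: HEK293 GripTite cells with ER-alpha and UAS-driven beta-lactamase reporter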)
[33] = qHTS assay to identify small molecule antagonists of the estrogen receptor alpha (ER-alpha) signaling pathway using the BG1 cell line (AID 743080; calls by dose curve; also: series mostly up to about 70 µM; nearly all actives have a fitted effect of over 25% in size)
Method in brief: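 Antagonist mode: compounds in DMSO were pinned onto BG1-Luc-4E2 cells alongside 17beta-estradiol agonist, incubated 21.5 h, and ERE-driven luciferase measured with ONE-Glo. Cytotoxicity was multiplexed using CellTiter-Fluor fluorescence.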

[34] = qHTS assay to identify small molecule antagonists of the estrogen receptor alpha (ER-alpha) signaling pathway using the BG1 cell line - cell viability counter screen (AID 743081);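 also: compound given together with 17beta-estradiol as the ER stimulus; series mostly up to about 70 µM; nearly all actives have a fitted effect of over 45% in size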
[35] = molecular target: Aromatase (Homo sapiens) (UniProt P11511); assay: qHTS assay to identify aromatase inhibitors (AID 743083); also: series mostly up to about 70 µM; nearly all actives have a fitted effect of over 55% in size
Aromatase (Homo sapiens), sequence (P11511 whole entry, looked up): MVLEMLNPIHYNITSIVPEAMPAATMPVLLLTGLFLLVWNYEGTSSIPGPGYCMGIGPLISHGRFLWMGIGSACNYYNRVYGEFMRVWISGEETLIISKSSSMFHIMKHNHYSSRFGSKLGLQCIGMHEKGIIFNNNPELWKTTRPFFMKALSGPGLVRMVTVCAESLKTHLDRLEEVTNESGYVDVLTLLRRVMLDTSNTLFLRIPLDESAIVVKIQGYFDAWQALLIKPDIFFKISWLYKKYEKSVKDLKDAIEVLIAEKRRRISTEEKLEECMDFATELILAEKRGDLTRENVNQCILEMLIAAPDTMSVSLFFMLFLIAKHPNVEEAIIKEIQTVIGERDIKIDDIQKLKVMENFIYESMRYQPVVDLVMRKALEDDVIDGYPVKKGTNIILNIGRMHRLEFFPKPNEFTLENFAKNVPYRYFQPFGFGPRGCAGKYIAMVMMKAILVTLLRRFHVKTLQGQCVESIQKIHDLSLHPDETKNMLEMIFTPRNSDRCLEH

[36] = qHTS assay to identify aromatase inhibitors - cell viability counter screen (AID 743084);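 also: cells stimulated with testosterone during compound exposure; nearly all actives have a fitted effect of over 55% in size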
[37] = molecular target: Aryl hydrocarbon receptor (Homo sapiens) (UniProt P35869); assay: qHTS assay to identify small molecule that activate the aryl hydrocarbon receptor (AhR) signaling pathway (AID 743085);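 also: HG2L7.5c1 human HepG2 liver cells with stably integrated DRE-driven firefly reporter; series mostly up to about 70 µM; nearly all actives have a fitted effect of over 15% in size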
Aryl hydrocarbon receptor (Homo sapiens), sequence (P35869 whole entry, looked up): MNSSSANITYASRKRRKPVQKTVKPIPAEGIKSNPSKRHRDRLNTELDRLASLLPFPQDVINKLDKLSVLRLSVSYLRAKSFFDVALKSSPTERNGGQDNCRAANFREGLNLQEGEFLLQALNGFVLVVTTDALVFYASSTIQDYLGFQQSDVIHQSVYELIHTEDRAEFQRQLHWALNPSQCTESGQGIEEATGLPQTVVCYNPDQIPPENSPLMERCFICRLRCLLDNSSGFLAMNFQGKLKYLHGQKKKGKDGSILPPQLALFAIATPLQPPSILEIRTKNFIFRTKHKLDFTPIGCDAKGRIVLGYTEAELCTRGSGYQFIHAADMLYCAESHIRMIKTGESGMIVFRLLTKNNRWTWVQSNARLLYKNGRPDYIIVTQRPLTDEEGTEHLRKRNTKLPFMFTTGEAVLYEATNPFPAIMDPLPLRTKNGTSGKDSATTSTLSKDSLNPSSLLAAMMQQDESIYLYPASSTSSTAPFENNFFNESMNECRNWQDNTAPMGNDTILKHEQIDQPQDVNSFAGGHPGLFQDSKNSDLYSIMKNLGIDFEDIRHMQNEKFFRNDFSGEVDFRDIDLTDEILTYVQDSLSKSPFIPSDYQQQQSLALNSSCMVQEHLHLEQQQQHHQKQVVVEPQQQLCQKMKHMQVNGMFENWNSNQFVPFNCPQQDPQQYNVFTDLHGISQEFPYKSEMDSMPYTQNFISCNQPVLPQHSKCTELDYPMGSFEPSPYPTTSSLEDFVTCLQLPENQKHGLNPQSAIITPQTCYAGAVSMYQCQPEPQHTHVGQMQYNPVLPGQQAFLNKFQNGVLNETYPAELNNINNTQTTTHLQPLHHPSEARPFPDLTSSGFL
Method in brief: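 Cell line HG2L7.5c1 (human hepatoma, 20× DRE-luc). Plated, 5 h 37C, compound/DMSO added, 24 h 37C. CellTiter-Fluor 30 min 37C → fluorescence; then ONE-Glo 30 min RT → luminescence.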

[38] = qHTS assay to identify small molecule that activate the aryl hydrocarbon receptor (AhR) signaling pathway - cell viability counter screen (AID 743086);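 also: HepG2 liver cells carrying the AhR DRE luciferase reporter; series mostly up to about 70 µM; nearly all actives have a fitted effect of over 45% in size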
Method in brief: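 HepG2-AhR-luc (HG2L7.5c1) cells, 4000/well, treated 24 h at 37 C with compound; viability measured as CellTiter-Fluor fluorescence after 30 min in the same wells as the luciferase read.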

[39] = molecular target: Peroxisome proliferator-activated receptor gamma (Homo sapiens) (UniProt P37231); assay: qHTS assay to identify small molecule agonists of the peroxisome proliferator-activated receptor gamma (PPARg) signaling pathway (AID 743094; active = well fitted activation curve with a large enough effect in the signal ratio in the repeat runs, not every such curve was filed as active; the % refers to the signal ratio)
Peroxisome proliferator-activated receptor gamma (Homo sapiens), sequence (P37231 whole entry, looked up): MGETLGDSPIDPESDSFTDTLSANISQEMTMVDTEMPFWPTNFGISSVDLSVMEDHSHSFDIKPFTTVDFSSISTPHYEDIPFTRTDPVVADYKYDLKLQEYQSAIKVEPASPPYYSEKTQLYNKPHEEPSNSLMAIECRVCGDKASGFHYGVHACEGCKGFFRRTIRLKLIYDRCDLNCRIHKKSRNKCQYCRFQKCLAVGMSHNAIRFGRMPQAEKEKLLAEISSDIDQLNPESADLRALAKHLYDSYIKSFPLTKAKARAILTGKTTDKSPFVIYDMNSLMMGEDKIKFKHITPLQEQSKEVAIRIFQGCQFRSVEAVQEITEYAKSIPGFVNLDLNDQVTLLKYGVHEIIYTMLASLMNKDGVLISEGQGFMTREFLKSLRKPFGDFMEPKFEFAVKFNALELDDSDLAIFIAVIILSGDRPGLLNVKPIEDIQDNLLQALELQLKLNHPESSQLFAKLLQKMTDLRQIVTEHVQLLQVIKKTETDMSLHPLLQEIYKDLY
Method in brief: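 Reporter activation was scored by fluorescence of cleaved LiveBLAzer B/G substrate (1 h, room temperature) in PPARg-bla HEK293H cells previously treated 17 h at 37C with DMSO-dissolved compounds.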

[40] = tested on: estrogen-related receptor alpha (ERRalpha) with PGC-1alpha coactivator, human; assay: qHTS assay to identify small molecule antagonists of the estrogen related receptor signaling pathway with the pleiotropic PPARgamma coactivator (PGC) (AID 1224821; calls by dose curve;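 also: series mostly up to about 46 µM; lower luminescence signal means antagonism of PGC/ERR signalling; nearly all actives have a fitted effect of over 50% in size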)
Method in brief: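 PGC/ERR reporter cells; 6 h pre-incubation 37 C/5% CO2; pin-tool compound in DMSO, 18 h 37 C; One-Glo added, 30 min RT; luminescence read. qHTS antagonist mode.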

[41] = qHTS assay to identify small molecule phospholipidosis (PLD) inducers (AID 1259344; active = well fitted curve in the direction sought with a large enough effect; an effect the other way counts as inactive or inconclusive)
Method in brief: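 Read-out is LipidTOX Red fluorescence (ex 595/em 615) imaged in HepG2 cells after 24 h compound exposure at 37 C, with Hoechst nuclear counterstain (ex 352/em 461) allowing per-cell normalisation.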

Measured: Potency

CC[C@@H]1C(=O)OC[C@@H]1Cc1cncn1C
inactive: [1] | [2]

CC[C@@H](C(N)=O)N1CCCC1=O
inactive: [1] | [2]

CNc1ccc2oc(C[C@H]3O[C@@]4(CC[C@H]3C)O[C@H]([C@H](C)C(=O)c3ccc[nH]3)[C@H](C)C[C@H]4C)nc2c1C(=O)O
inactive: [4] | [5]
active: [1] 10.6 µM | [3] 2.37 µM | [2] 9.44 µM

CCCCc1ccc(C(=O)O)nc1
inactive: [6] | [7] | [8] | [9] | [10] | [11] | [12] | [13] | [14] | [15] | [16] | [17] | [18] | [19] | [20] | [21] | [22] | [23] | [24] | [25] | [26] | [27] | [28] | [29] | [30] | [31] | [32] | [33] | [34] | [35] | [36] | [37] | [38] | [39] | [1] | [3] | [4] | [40] | [2] | [5] | [41]

NC(N)=Nc1ccc2[nH]c3c(c2c1)C[C@@]1(O)[C@H]2Cc4ccc(O)c5c4[C@@]1(CCN2CC1CC1)[C@H]3O5
inactive: [1] | [3] | [4] | [40] | [5]

c1ccc2cc(CC3=NCCN3)ccc2c1
inactive: [1] | [2]
